Common to all, as to experiment: DAPPL (digital affinity profiling via proximity ligation, sequencing); 10 mM Tris-HCl pH 7.5, 50 mM NaCl, 1 mM DTT, 4% glycerol, room temperature, 30 min; GST-TFs on glutathione beads, 16-mer random dsDNA library, 0.1% formaldehyde crosslink after washing; high values mean tight binding
The target of experiment [1] is T1, FEV (Homo sapiens, UniProt Q99581 1-238).
T1 sequence: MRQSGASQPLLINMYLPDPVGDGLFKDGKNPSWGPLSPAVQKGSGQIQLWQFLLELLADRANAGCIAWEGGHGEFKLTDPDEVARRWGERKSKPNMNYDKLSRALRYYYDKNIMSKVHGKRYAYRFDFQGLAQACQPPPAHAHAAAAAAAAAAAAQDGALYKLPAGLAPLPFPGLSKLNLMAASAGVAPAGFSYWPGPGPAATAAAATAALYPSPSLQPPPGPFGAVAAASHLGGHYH
Conditions: protein: recombinant; tags: N-terminal GST; dsDNA, one strand shown. A digest of the protocol: (§1)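 Human transcription factors carrying a GST fusion were produced in yeast, bound to glutathione beads, tagged with DNA barcodes and pooled together with a tag-only sample. Each pool was held with 200 nmole of a random double-stranded 16-mer DNA library in Tris/NaCl/DTT/glycerol buffer for 30 min at room temperature, then washed, crosslinked in 0.1% formaldehyde, proximity-ligated with BsaI/T4 ligase (1 h, 37 °C), PCR-amplified and sequenced on an Illumina NextSeq500. Binding signal is the read frequency of each hexamer for a given factor divided by its frequency in the tag-only sample.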

For experiment [2], the target named is ETV5 (Homo sapiens, UniProt P41161 1-510). The settings on record: protein: recombinant; tags: N-terminal GST; dsDNA, one strand shown. The procedure, abridged: as §1
For experiment [3], the target named is HSF1 (Homo sapiens, UniProt Q00613 1-529). The settings on record: protein: recombinant; tags: N-terminal GST; chain copies: 3; dsDNA, one strand shown. The procedure, abridged:
as §1

For experiment [4], the target named is T2, SPIC (Homo sapiens, UniProt Q8N5J4 1-248).
T2 sequence: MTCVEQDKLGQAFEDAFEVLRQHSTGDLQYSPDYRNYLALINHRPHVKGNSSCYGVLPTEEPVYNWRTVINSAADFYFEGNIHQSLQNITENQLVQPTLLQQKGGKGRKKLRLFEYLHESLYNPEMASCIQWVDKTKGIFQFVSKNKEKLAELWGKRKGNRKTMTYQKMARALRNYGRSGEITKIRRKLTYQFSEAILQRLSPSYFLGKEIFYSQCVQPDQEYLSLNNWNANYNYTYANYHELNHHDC
Conditions: protein: recombinant; tags: N-terminal GST; dsDNA, one strand shown. The procedure, abridged: as §1

Experiment [5] deals with ELF4 (Homo sapiens, UniProt Q99607 1-663). The settings on record: protein: recombinant; tags: N-terminal GST; dsDNA, one strand shown. A digest of the protocol:
as §1

The target of experiment [6] is T3, ELK4 (Homo sapiens, UniProt P28324-2 1-405).
T3 sequence: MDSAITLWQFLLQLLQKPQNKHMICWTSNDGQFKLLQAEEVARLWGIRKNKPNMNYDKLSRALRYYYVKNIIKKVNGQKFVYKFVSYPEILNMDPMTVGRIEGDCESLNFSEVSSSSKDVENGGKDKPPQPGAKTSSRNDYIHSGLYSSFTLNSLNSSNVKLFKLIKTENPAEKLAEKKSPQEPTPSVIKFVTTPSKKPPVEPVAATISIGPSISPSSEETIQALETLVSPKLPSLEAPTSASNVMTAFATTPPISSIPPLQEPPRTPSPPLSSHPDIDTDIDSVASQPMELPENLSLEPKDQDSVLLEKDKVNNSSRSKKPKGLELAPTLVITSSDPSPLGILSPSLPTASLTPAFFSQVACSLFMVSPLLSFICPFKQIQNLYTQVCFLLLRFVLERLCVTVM
The settings on record: protein: recombinant; tags: N-terminal GST; dsDNA, one strand shown. A digest of the protocol:
as §1

For experiment [7], the target named is T4, ETV2 (Homo sapiens, UniProt O00321 1-342).
T4 sequence: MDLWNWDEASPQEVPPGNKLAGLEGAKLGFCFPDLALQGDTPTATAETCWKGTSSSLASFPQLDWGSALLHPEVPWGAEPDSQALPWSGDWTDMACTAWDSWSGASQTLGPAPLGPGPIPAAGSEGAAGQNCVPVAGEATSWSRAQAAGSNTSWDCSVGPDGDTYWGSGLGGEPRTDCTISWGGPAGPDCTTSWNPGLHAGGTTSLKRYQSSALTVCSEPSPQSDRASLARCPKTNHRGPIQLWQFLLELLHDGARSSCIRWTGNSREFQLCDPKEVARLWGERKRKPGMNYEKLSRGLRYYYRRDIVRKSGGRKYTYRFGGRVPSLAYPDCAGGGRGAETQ
Conditions: protein: recombinant; tags: N-terminal GST; dsDNA, one strand shown. A digest of the protocol: as §1

In experiment [8] the target is T5, ELF3 (Homo sapiens, UniProt P78545 1-371).
T5 sequence: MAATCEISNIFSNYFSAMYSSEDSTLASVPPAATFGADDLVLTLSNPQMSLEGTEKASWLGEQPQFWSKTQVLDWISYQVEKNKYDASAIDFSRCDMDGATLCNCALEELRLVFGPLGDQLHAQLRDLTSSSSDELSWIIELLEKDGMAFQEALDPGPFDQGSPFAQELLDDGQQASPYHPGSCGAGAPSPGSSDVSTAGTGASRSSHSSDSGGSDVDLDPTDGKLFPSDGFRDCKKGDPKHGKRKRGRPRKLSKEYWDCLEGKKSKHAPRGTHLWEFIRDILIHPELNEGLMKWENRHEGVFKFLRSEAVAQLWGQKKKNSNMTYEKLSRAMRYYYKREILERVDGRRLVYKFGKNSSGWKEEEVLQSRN
The settings on record: protein: recombinant; tags: N-terminal GST; dsDNA, one strand shown. The procedure, abridged:
as §1

The target of experiment [9] is CRX (Homo sapiens, UniProt O43186 1-299). Conditions: protein: recombinant; tags: N-terminal GST; dsDNA, one strand shown. The procedure, abridged: as §1
Experiment [10] addresses ETV1 (Homo sapiens, UniProt P50549 1-477). Conditions: protein: recombinant; tags: N-terminal GST; dsDNA, one strand shown. A digest of the protocol:
as §1

In experiment [11] the target is T6, ERF (Homo sapiens, UniProt P50548 1-548).
T6 sequence: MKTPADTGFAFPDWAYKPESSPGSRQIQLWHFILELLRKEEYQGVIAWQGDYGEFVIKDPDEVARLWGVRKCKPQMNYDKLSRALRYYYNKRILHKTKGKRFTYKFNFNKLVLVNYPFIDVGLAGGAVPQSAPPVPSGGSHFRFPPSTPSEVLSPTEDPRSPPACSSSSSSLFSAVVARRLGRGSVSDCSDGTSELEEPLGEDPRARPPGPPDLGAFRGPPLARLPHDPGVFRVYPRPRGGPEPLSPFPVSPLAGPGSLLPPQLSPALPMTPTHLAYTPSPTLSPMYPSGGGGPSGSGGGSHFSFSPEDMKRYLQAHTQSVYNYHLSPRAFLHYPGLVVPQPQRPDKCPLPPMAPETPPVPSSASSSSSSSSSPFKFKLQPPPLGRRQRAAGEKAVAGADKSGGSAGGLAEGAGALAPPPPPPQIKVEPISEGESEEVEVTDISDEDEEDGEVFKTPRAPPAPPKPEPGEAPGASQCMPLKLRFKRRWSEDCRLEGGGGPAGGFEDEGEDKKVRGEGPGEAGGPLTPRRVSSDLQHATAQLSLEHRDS
The settings on record: protein: recombinant; tags: N-terminal GST; dsDNA, one strand shown. A digest of the protocol: as §1

The target of experiment [12] is T7, ETV3L (Homo sapiens, UniProt Q6ZN32 1-361).
T7 sequence: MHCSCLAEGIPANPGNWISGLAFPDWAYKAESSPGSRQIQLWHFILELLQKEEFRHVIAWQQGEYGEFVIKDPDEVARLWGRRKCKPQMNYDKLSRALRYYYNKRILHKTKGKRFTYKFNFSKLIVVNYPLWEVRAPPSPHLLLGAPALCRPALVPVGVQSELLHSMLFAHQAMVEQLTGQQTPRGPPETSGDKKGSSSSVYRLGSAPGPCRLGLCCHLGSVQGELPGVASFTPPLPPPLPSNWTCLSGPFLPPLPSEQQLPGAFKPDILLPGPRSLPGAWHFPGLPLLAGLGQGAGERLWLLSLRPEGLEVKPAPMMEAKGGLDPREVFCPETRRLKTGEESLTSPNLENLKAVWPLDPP
Conditions: protein: recombinant; tags: N-terminal GST; dsDNA, one strand shown. A digest of the protocol: as §1

Experiment [13] deals with T8, ETS2 (Homo sapiens, UniProt P15036 1-469).
T8 sequence: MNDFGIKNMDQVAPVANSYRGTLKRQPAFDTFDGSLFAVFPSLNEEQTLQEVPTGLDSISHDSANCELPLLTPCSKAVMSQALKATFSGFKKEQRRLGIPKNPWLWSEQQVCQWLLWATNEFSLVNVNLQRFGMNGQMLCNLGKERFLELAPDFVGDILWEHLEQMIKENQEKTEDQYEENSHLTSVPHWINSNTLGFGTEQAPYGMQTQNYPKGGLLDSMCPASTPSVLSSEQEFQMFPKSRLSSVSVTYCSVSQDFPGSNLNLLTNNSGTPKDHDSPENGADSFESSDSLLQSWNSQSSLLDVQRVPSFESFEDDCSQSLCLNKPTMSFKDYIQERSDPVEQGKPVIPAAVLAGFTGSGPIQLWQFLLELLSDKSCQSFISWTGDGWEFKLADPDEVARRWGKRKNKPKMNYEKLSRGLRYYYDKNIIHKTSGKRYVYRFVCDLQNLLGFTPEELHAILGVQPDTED
The settings on record: protein: recombinant; tags: N-terminal GST; dsDNA, one strand shown. The procedure, abridged: as §1

Experiment [14] concerns the target T9, SPDEF (Homo sapiens, UniProt O95238 1-335).
T9 sequence: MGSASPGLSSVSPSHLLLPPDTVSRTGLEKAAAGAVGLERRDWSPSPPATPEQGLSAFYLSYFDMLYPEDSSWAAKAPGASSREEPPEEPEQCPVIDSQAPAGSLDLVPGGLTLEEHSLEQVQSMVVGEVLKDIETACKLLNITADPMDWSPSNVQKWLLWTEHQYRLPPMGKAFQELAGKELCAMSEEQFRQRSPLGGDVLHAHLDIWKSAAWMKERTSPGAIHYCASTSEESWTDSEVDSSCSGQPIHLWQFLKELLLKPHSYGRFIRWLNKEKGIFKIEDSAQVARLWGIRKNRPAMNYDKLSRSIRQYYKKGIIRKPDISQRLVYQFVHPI
The settings on record: protein: recombinant; tags: N-terminal GST; dsDNA, one strand shown. The procedure, abridged: as §1

Experiment [15] addresses T10, ETV7 (Homo sapiens, UniProt Q9Y603 1-341).
T10 sequence: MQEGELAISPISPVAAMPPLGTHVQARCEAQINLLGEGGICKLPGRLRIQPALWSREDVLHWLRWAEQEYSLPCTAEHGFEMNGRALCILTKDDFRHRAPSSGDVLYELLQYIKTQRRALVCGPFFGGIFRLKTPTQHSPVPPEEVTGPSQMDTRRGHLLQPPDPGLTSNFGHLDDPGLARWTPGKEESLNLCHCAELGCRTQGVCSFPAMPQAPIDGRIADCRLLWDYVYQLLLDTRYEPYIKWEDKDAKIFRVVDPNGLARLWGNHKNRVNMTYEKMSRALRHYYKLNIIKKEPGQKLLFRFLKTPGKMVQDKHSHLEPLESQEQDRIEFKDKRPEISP
Conditions: protein: recombinant; tags: N-terminal GST; dsDNA, one strand shown. A digest of the protocol: as §1

The target of experiment [16] is T11, ELF5 (Homo sapiens, UniProt Q9UKW6-2 1-255).
T11 sequence: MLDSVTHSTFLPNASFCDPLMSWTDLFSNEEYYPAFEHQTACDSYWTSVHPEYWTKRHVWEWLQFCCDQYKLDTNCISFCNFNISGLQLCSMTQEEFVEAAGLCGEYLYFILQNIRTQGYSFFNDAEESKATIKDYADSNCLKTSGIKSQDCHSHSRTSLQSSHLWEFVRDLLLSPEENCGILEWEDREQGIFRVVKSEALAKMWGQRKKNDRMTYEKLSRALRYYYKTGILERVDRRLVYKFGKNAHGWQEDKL
Conditions: protein: recombinant; tags: N-terminal GST; dsDNA, one strand shown. The procedure, abridged: as §1

Experiment [17] has as its target T12, ETV3 (Homo sapiens, UniProt P41162-2 1-143).
T12 sequence: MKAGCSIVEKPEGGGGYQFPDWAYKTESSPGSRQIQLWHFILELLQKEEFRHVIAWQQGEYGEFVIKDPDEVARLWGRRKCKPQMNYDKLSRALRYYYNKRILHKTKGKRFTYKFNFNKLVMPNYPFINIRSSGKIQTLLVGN
Conditions: protein: recombinant; tags: N-terminal GST; dsDNA, one strand shown. A digest of the protocol:
as §1

For experiment [18], the target named is ETV6 (Homo sapiens, UniProt P41212 1-452). Conditions: protein: recombinant; tags: N-terminal GST; dsDNA, one strand shown. The procedure, abridged:
as §1

ELF4, sequence (Q99607 whole entry): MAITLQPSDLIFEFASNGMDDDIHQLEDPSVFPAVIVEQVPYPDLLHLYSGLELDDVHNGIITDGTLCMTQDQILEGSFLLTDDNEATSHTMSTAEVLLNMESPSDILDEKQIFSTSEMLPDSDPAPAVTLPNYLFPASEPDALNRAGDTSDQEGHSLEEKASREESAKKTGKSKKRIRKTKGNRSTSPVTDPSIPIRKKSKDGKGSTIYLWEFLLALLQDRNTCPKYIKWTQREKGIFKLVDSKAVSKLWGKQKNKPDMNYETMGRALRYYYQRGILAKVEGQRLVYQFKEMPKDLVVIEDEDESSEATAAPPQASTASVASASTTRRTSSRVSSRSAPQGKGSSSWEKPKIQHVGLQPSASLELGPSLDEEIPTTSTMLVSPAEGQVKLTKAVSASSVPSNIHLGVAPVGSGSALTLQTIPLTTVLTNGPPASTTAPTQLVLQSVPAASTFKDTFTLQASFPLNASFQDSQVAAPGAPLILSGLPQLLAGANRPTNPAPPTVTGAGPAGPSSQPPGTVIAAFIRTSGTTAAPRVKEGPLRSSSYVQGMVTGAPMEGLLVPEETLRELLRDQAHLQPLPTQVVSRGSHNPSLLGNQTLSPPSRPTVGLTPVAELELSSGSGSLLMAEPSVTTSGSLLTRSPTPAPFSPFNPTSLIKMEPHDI
ETV5, sequence (P41161 whole entry): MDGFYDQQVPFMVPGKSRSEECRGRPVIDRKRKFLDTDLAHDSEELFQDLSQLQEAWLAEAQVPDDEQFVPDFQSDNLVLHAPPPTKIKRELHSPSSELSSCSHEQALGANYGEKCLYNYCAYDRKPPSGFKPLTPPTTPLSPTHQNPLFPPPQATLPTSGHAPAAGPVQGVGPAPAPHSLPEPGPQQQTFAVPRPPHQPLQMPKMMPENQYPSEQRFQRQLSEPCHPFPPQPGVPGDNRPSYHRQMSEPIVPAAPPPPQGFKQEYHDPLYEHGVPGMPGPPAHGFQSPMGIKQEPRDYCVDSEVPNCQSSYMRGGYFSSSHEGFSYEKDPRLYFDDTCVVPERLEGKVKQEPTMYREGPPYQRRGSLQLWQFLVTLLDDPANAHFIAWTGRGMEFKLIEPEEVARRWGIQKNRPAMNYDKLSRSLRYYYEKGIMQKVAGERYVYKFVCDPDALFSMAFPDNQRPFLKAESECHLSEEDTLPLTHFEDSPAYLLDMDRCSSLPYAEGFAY
ETV1, sequence (P50549 whole entry): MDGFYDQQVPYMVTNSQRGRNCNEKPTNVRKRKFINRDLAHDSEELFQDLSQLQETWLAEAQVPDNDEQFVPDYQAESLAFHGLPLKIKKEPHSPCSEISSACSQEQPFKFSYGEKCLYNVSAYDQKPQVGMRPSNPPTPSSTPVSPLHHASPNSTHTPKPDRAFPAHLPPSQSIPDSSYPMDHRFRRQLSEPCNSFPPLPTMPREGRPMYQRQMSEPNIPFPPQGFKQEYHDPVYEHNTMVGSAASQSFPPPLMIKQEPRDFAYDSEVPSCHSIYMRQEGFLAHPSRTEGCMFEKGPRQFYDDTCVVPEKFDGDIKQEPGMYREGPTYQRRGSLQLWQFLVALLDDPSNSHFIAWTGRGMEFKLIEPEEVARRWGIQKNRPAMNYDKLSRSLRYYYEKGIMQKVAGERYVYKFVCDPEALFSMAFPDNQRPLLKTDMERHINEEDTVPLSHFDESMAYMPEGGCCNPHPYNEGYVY
ETV6, sequence (P41212 whole entry): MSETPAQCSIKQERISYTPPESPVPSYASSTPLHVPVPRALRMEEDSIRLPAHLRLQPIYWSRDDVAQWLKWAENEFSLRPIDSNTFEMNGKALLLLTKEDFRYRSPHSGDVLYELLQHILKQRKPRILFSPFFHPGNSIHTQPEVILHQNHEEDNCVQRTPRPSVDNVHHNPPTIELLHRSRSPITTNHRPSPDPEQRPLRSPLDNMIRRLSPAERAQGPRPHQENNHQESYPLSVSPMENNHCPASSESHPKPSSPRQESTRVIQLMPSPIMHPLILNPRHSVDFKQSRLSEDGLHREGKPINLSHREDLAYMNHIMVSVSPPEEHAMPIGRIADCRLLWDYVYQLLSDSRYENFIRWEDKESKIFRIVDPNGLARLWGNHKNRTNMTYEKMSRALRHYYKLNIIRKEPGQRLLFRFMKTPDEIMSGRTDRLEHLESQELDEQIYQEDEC
HSF1, sequence (Q00613 whole entry): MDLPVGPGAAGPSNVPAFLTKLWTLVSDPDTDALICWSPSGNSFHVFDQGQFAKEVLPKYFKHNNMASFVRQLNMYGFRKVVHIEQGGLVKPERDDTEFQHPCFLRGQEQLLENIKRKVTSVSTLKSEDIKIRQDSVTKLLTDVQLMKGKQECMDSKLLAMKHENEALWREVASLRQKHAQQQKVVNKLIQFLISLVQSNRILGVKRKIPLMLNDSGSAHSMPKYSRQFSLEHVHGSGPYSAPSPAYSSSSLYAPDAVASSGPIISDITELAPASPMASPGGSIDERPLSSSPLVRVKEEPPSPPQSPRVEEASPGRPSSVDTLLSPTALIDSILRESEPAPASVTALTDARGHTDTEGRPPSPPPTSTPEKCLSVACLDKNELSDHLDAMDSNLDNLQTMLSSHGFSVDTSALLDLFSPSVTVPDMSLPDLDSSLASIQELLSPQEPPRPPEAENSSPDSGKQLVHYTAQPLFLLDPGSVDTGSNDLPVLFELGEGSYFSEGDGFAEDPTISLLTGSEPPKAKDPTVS
CRX, sequence (O43186 whole entry): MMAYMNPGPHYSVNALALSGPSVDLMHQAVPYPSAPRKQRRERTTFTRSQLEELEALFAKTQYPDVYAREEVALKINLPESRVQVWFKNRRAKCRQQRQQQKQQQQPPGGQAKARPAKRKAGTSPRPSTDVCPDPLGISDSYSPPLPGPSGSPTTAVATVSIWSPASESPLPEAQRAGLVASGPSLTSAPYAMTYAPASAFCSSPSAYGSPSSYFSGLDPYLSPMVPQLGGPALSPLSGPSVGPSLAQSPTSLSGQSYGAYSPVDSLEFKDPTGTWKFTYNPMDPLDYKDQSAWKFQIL

On to TCTTTA, for which the binding signal in experiment [1] was 1.22 fold enrichment (6-mer frequency, TF over GST control); in experiment [2], 1.16 fold enrichment (6-mer frequency, TF over GST control); in experiment [3], 1.5 fold enrichment (6-mer frequency, TF over GST control); in experiment [4], 1.22 fold enrichment (6-mer frequency, TF over GST control); in [5], 1.21 fold enrichment (6-mer frequency, TF over GST control); in experiment [6], 1.3 fold enrichment (6-mer frequency, TF over GST control). Also, the binding signal in experiment [7] was 1.31 fold enrichment (6-mer frequency, TF over GST control); in experiment [8], 1.36 fold enrichment (6-mer frequency, TF over GST control); in experiment [9], 1.93 fold enrichment (6-mer frequency, TF over GST control); in [10], 1.25 fold enrichment (6-mer frequency, TF over GST control); in experiment [11], 1.1 fold enrichment (6-mer frequency, TF over GST control); in experiment [12], 1.4 fold enrichment (6-mer frequency, TF over GST control). In addition, the binding signal was 1.2 fold enrichment (6-mer frequency, TF over GST control) in [13]; 1.2 fold enrichment (6-mer frequency, TF over GST control) in experiment [14]; 1.25 fold enrichment (6-mer frequency, TF over GST control) in experiment [15]; 1.19 fold enrichment (6-mer frequency, TF over GST control) in experiment [16]; 1.25 fold enrichment (6-mer frequency, TF over GST control) in experiment [17]; 1.22 fold enrichment (6-mer frequency, TF over GST control) in [18].

The values above are taken from paper PMC7862700, “An all-to-all approach to the identification of sequence-specific readers for epigenetic DNA modifications on cytosine”.
